Compound activity from PubChem.
TDP1 cell noCPT: qHTS for Inhibitors of human tyrosyl-DNA phosphodiesterase 1 (TDP1): qHTS in cells in absence of CPT. AID 686978, 2013. Potency, µM (highest dose often 46.2 µM), hits mostly inhibitors. 420,000 tested, 15% active. DT40 Tdp1-/- hTDP1 cells, no CPT, ATP luminescence, 48 h; also: nearly all actives have a fitted effect of over 55% in size
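Chicken DT40 Tdp1-/- cells stably complemented with human TDP1 were seeded at 400 cells/well with DMSO in place of 20 nM camptothecin. After compound pinning, cells grew at least 48 hr at 37 °C; viability read by CellTiter-Glo luminescence.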
HT1080 IDH1KD tx: qHTS for induction of synthetic lethality in tumor cells producing 2HG: qHTS for the HT-1080-IDH1KD cell line | HT-1080 IDH1 knockdown viability, ATP luminescence, 48 h | Potency, µM (highest dose often 46.1 µM), usual class: cytotoxic | 360,000 tested, 2% active
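Cytotoxicity counter-line: IDH1KD HT-1080, 48 h, CellTiter-Glo. Curves classed by r2, magnitude and activity.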
TGFb SMAD3 inh: qHTS for Inhibitors of TGF-b; AID 588855, 2011; 410,000 tested, 1.2% active; HepG2 CAGA-GFP TGF-b/SMAD3 reporter, GFP fluorescence, 18 h; TGF-beta stimulated, 500 pg/mL final; Potency, µM (doses to about 46.1 µM), most hits filed as inhibitors; also: nearly all actives have a fitted effect of over 65% in size
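Cell-based qHTS in HEPG2 carrying a CAGA-GFP Smad reporter; compounds added before 500 pg/mL final TGF-beta, 18 h incubation at 37 degrees C, GFP fluorescence quantified per cell by imaging cytometry.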
HepG2 viability: qHTS for Inhibitors of TGF-b: Cytotox Counterscreen; 410,000 tested, 0.76% active; AID 588856, 2011; HepG2 CAGA-GFP viability, ATP luminescence, 18 h; Potency, µM (titrated, usually from 46.1 µM), usual class: cytotoxic
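HepG2 CAGA-GFP cells (1000/well, DMEM with 1% FBS) received compound, then TGF-beta at 500 pg/mL final, and were incubated 18 hours at 37 degrees C. Viability was read by CellTiter-Glo luminescence. Media-only wells were set as complete cell-killing and DMSO as no toxicity.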
HT1080NT lethal: qHTS for induction of synthetic lethality in tumor cells producing 2HG: qHTS for the HT-1080-NT fibrosarcoma cell line; HT-1080-NT fibrosarcoma viability, CellTiter-Glo ATP luminescence, 48 h; Potency, µM (titrated, usually from 46.1 µM), most hits filed as cytotoxic; 360,000 tested, 1.6% active; AID 686970, 2013;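 also: NT is the 2HG producing partner of a matched IDH1 knockdown line; nearly all actives have a fitted effect of over 55% in size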
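Luminescent CellTiter-Glo readout after 48 hours of compound exposure at 37 degrees C defined viability of HT-1080-NT cells. Activity was normalized to DMSO wells and cell-free media wells; concentration-response curves were fitted and assigned curve classes.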
TDP1 cell CPT: qHTS for Inhibitors of human tyrosyl-DNA phosphodiesterase 1 (TDP1): qHTS in cells in presence of CPT. chicken DT40 Tdp1-/-;hTDP1 cells + 20 nM CPT, ATP luminescence, 48 h. Potency, µM (titrated, usually from 46.2 µM), actives largely listed as inhibitors. 420,000 tested, 12% active; also: nearly all actives have a fitted effect of over 55% in size
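Chicken DT40 Tdp1-/- cells complemented with human TDP1, 400 cells/well, exposed to compounds plus 20 nM camptothecin for at least 48 h at 37 C; viability read as ATP content by CellTiter-Glo luminescence.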
A number is an active result; - = inactive; ? = inconclusive; . = no result given; [ ] = another dose, or the depositor's remark. Only some compounds are listed: those with a hit (about 17% of all), similar ones and a draw of the others. Calls follow the shape of the dose curve; as a rule, active = well fitted curve in the direction sought with a large enough effect; inconclusive = small, poorly fitted or top-dose-only effect, or another doubt; inactive = no such curve, though single readings can be large; an effect the other way counts as inactive or inconclusive.

SMILES	TDP1 cell noCPT	HT1080 IDH1KD tx	TGFb SMAD3 inh	HepG2 viability	HT1080NT lethal	TDP1 cell CPT
COc1cccc(CNC(=O)C2CCCN(c3nn4cc(-c5ccc(C)cc5)nc4s3)C2)c1 (configuration not stated)	15µM	.	-	-	.	21µM
CN1CCN(C(=O)CSc2nc(-c3cccs3)cc(-c3cccs3)c2C#N)CC1	18µM	-	-	-	-	?
C=CCNc1nc(NCCOc2ccccc2Cl)c2sc(-c3ccccc3)cc2n1	14.6µM	?	?	-	18.4µM	14.6µM
CCOC(=O)Cn1ccc2cc(S(=O)(=O)N3CCCC3)ccc21	-	-	-	-	-	-
Cc1ccc2c(c1)N(C(=O)CCC(=O)NCc1cccc(F)c1)CCO2	-	-	-	-	-	-
C=C1CCN(C(CC(C)C)C(=O)NCc2ccc(Cl)cc2)S(=O)(=O)c2ccccc21 (configuration not stated)	.	.	?	-	.	.
Cc1ccccc1NC(=S)N/N=C/c1ccc(O)cc1O	9.2µM	10µM	-	-	?	10µM
O=C1CCC(C(=O)N2CCN(c3ccccc3)CC2)CN1Cc1ccc(Cl)cc1 (configuration not stated)	?	-	-	-	-	?
C=C(c1cn(C(C)=O)c2ccccc12)c1cn(C(C)=O)c2ccccc12	?	-	-	-	-	23µM
CC(C)OC(=O)NCCOC(=O)Nc1ccc(Cl)cc1	14.6µM	-	-	-	-	20.6µM
COc1ccc(N2CCN(C(=O)CSc3nnc4c(C)cc5cc(C)ccc5n34)CC2)cc1	?	-	-	-	-	?
COc1ccc(OC)c(-c2nc(CN3CCCCC3c3cccnc3)c(C)o2)c1 (configuration not stated)	?	-	-	-	-	-
Nc1ccc(NC(=O)c2ccccc2)c2c1C(=O)c1ccccc1C2=O	16.4µM	-	-	-	-	13µM
COC(=O)c1ccc([C@@H]2Nc3c(OC)ccc(C)c3[C@@H]3C=CC[C@@H]32)cc1	?	.	?	-	.	?
Cc1cc(CNC(=O)c2cnn(-c3ncc4c(n3)-c3ccccc3CCC4)c2C2CC2)on1	?	.	.	.	.	-
COC(=O)c1ccccc1NC(=O)c1ccc2c(Cl)c3c(nc2c1)CCCC3	-	.	-	-	.	-
COc1ccc(S(=O)(=O)N2N=C(C)Oc3ccccc3C2=O)cc1	2.9µM	3.3µM	-	-	2.9µM	2.9µM
CCn1c(O)c(C=Nc2ccccc2)n(-c2ccccc2)c1=S	5.8µM	?	-	-	-	6.5µM
COc1cc(/C=C2/SC(=O)N(Cc3ccccc3Cl)C2=O)ccc1OCc1ccncc1	?	-	-	-	-	18µM
COc1ccccc1C(=O)NC(=O)CSc1nc(C)cs1	-	-	-	-	-	-
CNc1cncc(-c2cc(C)c(O)c(C)c2)n1	6.5µM	?	-	-	?	4.1µM
CC(C)N(C)Cc1nnnn1CC(=O)N(C)Cc1ccc(F)cc1	-	-	-	-	-	-
Cc1cc(N2CCC(C)CC2)nc2ccc(NC(=O)CCC(=O)N3CCN(c4ccccc4F)CC3)cc12	15µM	.	?	-	.	18µM
O=C(C[n+]1cccc(Cl)c1)c1ccc(F)cc1	-	.	-	-	.	-
O=S(=O)(c1ccccc1)c1cccc(S(=O)(=O)N2CCCCC2)c1	?	-	-	-	-	?
SMILES	TDP1 cell noCPT	HT1080 IDH1KD tx	TGFb SMAD3 inh	HepG2 viability	HT1080NT lethal	TDP1 cell CPT
COc1cc(CN2CCCC(n3cc(C(=O)N4CCCCC4)nn3)C2)cc2c1OCO2 (configuration not stated)	-	.	.	.	.	-[9.04 µM]
O=C(CN1C(=O)CC(c2ccc(F)cc2)=Nc2ccccc21)NCc1ccccc1Cl	26µM	.	?	-	.	?
CCN(CC(=O)NCc1ccc(Cl)cc1)C(=O)c1ccc2cc(OC)ccc2c1	13µM	-	-	-	-	?
O=C(Nc1ccc(F)c(Cl)c1)N1CCC(CN2CCc3ccccc3C2)CC1	?	.	?	-	.	?
Cc1ccc(N2CC(C(=O)Nc3nnc(SCCN4CCOCC4)s3)CC2=O)cc1 (configuration not stated)	-	-	-	-	-	-
COc1cc(CN2CCNC(=O)C2CC(=O)N2CCCN(C(C)=O)CC2)cc(OC)c1 (configuration not stated)	-	-	-	-	-	-
O=C(Nc1c(Cl)cccc1Cl)c1cc(=O)n(Cc2ccccc2)c(=O)[nH]1	-	-	-	-	-	-
CCc1nc(SCC(=O)Nc2nc3c(s2)CCCC3)c2ccccc2n1	13µM	-	-	-	-	18µM
Cc1ccccc1-n1ncc2c([N+](=O)[O-])cc([N+](=O)[O-])cc21	20.6µM	?	?	-	?	25.9µM
COc1cccc(-c2cc(NCc3ccccc3OC)ncn2)c1	?	.	.	.	.	4.1µM
Cc1ccc(CN2CCN(/N=C/c3ccc(O)c(O)c3)CC2)cc1	4.1µM	-	-	-	-	7.3µM
Nc1ncnc2c1ncn2[C@@H]1O[C@H](CNC(=O)[C@@H](N)Cc2ccc(C(=O)c3ccccc3)cc2)[C@@H](O)[C@H]1O	-	-	-	-	-	-
Cc1ccc2nc(-c3ccccn3)c(N)n2c1	?	?	-	10µM	-	?
Nc1c(C(=O)NC2CCCC2)c2nc3ccccc3nc2n1N	23µM	-	-	-	-	?
COc1ccccc1-c1nnc(C2CCN(S(=O)(=O)c3ccccc3)CC2)o1	15µM	.	?	-	.	?
CO/N=C/C(C#N)=C/c1cc(C(=O)c2ccccc2)cn1C	20.6µM	-	-	-	-	-
CCSc1nnc2n(-c3cccc(C)c3)c(=O)c3c4c(sc3n12)CCCC4	.	.	-	-	.	.
Cc1cccc(NC(=O)CCNS(=O)(=O)c2cc(Br)cnc2N)c1C	-	-	-	-	-	-
CCc1noc(C)c1C(=O)Nc1ccc(C)c(S(=O)(=O)N2CCCCCC2)c1	?	-	?	-	-	16µM
